Screening results as filed in PubChem.
TDP1 cell noCPT: qHTS for Inhibitors of human tyrosyl-DNA phosphodiesterase 1 (TDP1): qHTS in cells in absence of CPT; hit rate 15% among 420,000; Potency, µM (doses to about 46.2 µM), hits mostly inhibitors; DT40 Tdp1-/- hTDP1 cells, no CPT, ATP luminescence, 48 h; also: nearly all actives have a fitted effect of over 55% in size
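Luminescent ATP content (CellTiter-Glo) served as the growth readout. Knockout chicken DT40 cells expressing human TDP1 were exposed to compounds without camptothecin for a minimum 48 hr at 37 °C.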
HT1080-NT tox: qHTS for induction of synthetic lethality in tumor cells producing 2HG: qHTS for the HT-1080-NT fibrosarcoma cell line; HT-1080-NT fibrosarcoma viability, CellTiter-Glo ATP luminescence, 48 h; hit rate 1.6% among 360,000; AID 686970, 2013; Potency, µM (titrated, usually from 46.1 µM), hits mostly cytotoxic;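 also: NT is the 2HG producing partner of a matched IDH1 knockdown line; nearly all actives have a fitted effect of over 55% in size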
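Read-out is CellTiter-Glo luminescence after 10 minutes at room temperature, following 48 hours' compound treatment of HT-1080-NT cells (750 cells/well, RPMI, 5% FBS, 37 degrees C).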
IL-1B inflam inh: qHTS for Inhibitors of Inflammasome Signaling: IL-1-beta AlphaLISA Primary Screen | THP-1 LPS/ATP IL-1B secretion, AlphaLISA, 16 h; hits give low values | hit rate 4.7% among 360,000 | activity change, % at 57.5 µM | AID 743279, 2014; in the data active = activity change below about -50%; inconclusive = mostly about -30% to -49%
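Secreted IL-1B measured by AlphaLISA bead assay after 16 h compound exposure of THP-1 cells; compounds (final up to 57.5 uM) added 1 h before LPS (250 ng/mL) and ATP (1.25 mM) stimulation; lower signal means less secretion.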
TDP1 cell CPT: qHTS for Inhibitors of human tyrosyl-DNA phosphodiesterase 1 (TDP1): qHTS in cells in presence of CPT | chicken DT40 Tdp1-/-;hTDP1 cells + 20 nM CPT, ATP luminescence, 48 h | Potency, µM (series often up to 46.2 µM), most hits filed as inhibitors | hit rate 12% among 420,000 | AID 686979, 2013; also: nearly all actives have a fitted effect of over 55% in size
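Cell growth measured by CellTiter-Glo luminescence after a minimum 48 h, 37 C compound exposure with 20 nM CPT in Tdp1-knockout DT40 cells stably expressing hTDP1, seeded 400/well; qHTS titration format.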
HT1080 IDH1KD tx: qHTS for induction of synthetic lethality in tumor cells producing 2HG: qHTS for the HT-1080-IDH1KD cell line. HT-1080 IDH1 knockdown viability, ATP luminescence, 48 h. Potency, µM (series often up to 46.1 µM), actives largely listed as cytotoxic. hit rate 2% among 360,000. AID 686971, 2013
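Viability of IDH1-knockdown HT-1080 fibrosarcoma cells was assessed by CellTiter-Glo after 48 h at 37 °C with titrated compound; concentration-effect curves were classified by fit quality and response size.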
Numbers stand for hits; - = inactive; ? = inconclusive; . = no result given; [ ] = another dose, or the depositor's remark. Shown are actives, neighbours in structure and some others; about 19% of the full set was active somewhere. Unless noted, calls follow the shape of the dose curve; as a rule, active = well fitted curve in the direction sought with a large enough effect; inconclusive = small, poorly fitted or top-dose-only effect, or another doubt; inactive = no such curve, though single readings can be large; an effect the other way counts as inactive or inconclusive.

SMILES | TDP1 cell noCPT | HT1080-NT tox | IL-1B inflam inh | TDP1 cell CPT | HT1080 IDH1KD tx
Nc1sc(-c2ccccc2)cc1C(=O)NCCc1ccc(Cl)cc1 | 16µM | - | - | 23µM | -
O=C(CSc1nc(Cc2ccccc2)nc2ccccc12)Nc1ccc2c(c1)OCCO2 | ? | ? | - | - | ?
COC(=O)c1ccc2c(=O)n(CCCCCC(=O)NCCc3ccccc3)c(=O)[nH]c2c1 | 18µM | . | . | ? | .
CN(C(=O)c1cccc(NC(=O)Cc2ccc(NC(=O)C3CCCN(C(=O)C4CCCC4)C3)cc2)c1)C1CCCC1 (stereo unspecified) | ? | - | - | ? | -
COc1ccccc1Nc1nc(-c2sc(NC(=O)c3ccco3)nc2C)cs1 | 15µM | ? | - | 16µM | -
O=C(Cn1ccc2cc(S(=O)(=O)N3CCCC3)ccc21)NCc1ccc(Cl)cc1 | - | . | . | ? | .
C[C@@H](C(=O)NCCc1ccccc1)N1C(=O)N2CCc3c([nH]c4ccccc34)[C@@]2(C)C1=O | ? | - | - | 18µM | -
CCC(=O)N(Cc1cc(=O)[nH]c2ccccc12)c1ccccc1OC | - | - | - | ? | -
CC(=O)c1c(N2CCN(Cc3ccc4c(c3)OCO4)CC2)nc(=S)n(-c2ccccc2)c1C | 18.4µM | - | - | ? | -
COC(=O)c1[nH]c2cc(C)ccc2c1NC(=O)CN1CCCc2ccccc21 | 26µM | - | - | ? | -
CC(=O)Nc1ccc(S(=O)(=O)NCCC(=O)Nc2cccc(Cl)c2)cc1 | - | - | - | - | -
CC(C)c1c(C(=O)NCCN2CCOCC2)cnn1-c1nccc(-c2ccco2)n1 | - | . | . | - | .
CCN(CC)S(=O)(=O)c1ccc(N2CCOCC2)c(NC(=O)c2cc([N+](=O)[O-])ccc2Cl)c1 | - | - | - | - | -
COC(=O)[C@]12CCCCC=C1N(CCC1=CCCCC1)C(=O)[C@H](CC(=O)N1CCCC1)C2 | 16µM | - | - | ? | -
Cc1ccc(C)c(C(=O)N2CCC(C3(c4ccccn4)NC(=O)N(CC4CCCO4)C3=O)CC2)c1 (stereo unspecified) | - | . | . | - | .
CN1CCN(c2ncnc3c2ncn3[C@H]2CN(Cc3ccc(Cl)cc3)C[C@@H](CO)O2)CC1 | ? | ? | - | ? | -
CC1(C(=O)NS(=O)(=O)Cc2ccccc2C(F)(F)F)CCN1C(=O)Cc1ccsc1 (stereo unspecified) | ? | - | - | ? | -
O=C(Nc1ccncc1)c1ccc(S(=O)(=O)Nc2ccccc2)cc1 | 12µM | - | - | 15µM | -
Cc1nc(C)c(C(=O)N/N=C/c2cc(Br)ccc2O)s1 | 3.66µM | ? | - | 4.61µM | 2.06µM
O=C(C=Cc1ccc(Cl)s1)c1ccc(Cl)s1 | ? | - | -51 | ? | -
COc1ccc(-n2c(C)cc(C)c(C(C)=O)c2=S)cc1 | - | - | - | - | -
COc1ccc(N2CCN(Cc3cccn3-c3nnc(N4CCN(C5CCCCC5)CC4)s3)CC2)cc1 | 20.6µM | . | . | 20.6µM | .
CCCCn1c(SCc2nc(N)nc(Nc3ccccc3C)n2)nc2ccccc2c1=O | 18µM | - | - | ? | -
Cc1ccc(O)c(C(=O)c2cnc3onc(-c4ccc(F)cc4)c3c2)c1 | ? | - | - | ? | -
Cc1ccc(C)c(NC(=O)Cn2cc(S(=O)(=O)Cc3cccc(Cl)c3)c3ccccc32)c1 | ? | . | . | 16.4µM | .
SMILES | TDP1 cell noCPT | HT1080-NT tox | IL-1B inflam inh | TDP1 cell CPT | HT1080 IDH1KD tx
CN1CCCC1CCNC1C2CC3CC(C2)CC1C3 (stereo unspecified) | 16µM | ? | - | 8.2µM | -
O=C(NNc1ccccc1F)c1sccc1Cl | ? | ? | . | - | ?
CC(=O)N(C)c1ccc(C=C2C=Cc3ccccc32)cc1 | 9.2µM | - | -78 | 9.2µM | ?
CCOC(=O)CC(=O)c1sc2c(c1N)c(=O)[nH]c(=O)n2-c1ccc(OC)cc1 | - | - | - | - | -
Cc1ccc(NC(=O)NCc2ccc3c(c2)OCO3)cc1C | - | - | -63 | - | -
O=C(Nc1ccc2nc(-c3ccco3)c(-c3ccco3)nc2c1)NC1CC1 | 23µM | - | - | 21µM | -
COC(=O)C1=C(c2ccccc2)c2ccccc2S(=O)(=O)N1CC(=O)Nc1ccc(OC)cc1OC | ? | . | . | - | .
O=S(=O)(c1ccc(Oc2ccc(Cl)cc2)nc1)N1CCOCC1 | - | - | - | - | -
CC(=O)N1CCOc2ccc(S(=O)(=O)N3CCC(C)CC3)cc21 | - | - | - | - | -
CCc1noc(C)c1C(=O)Nc1nc(-c2ccc(NC(C)=O)cc2)cs1 | 20.6µM | - | - | 16.4µM | -
CCc1nc2ccc(C(=O)Nc3cccc(NS(C)(=O)=O)c3)cn2c1N(CC)Cc1cccc(Br)c1 | 16µM | 23µM | -70 | ? | ?
CCN(C1CCCCC1)S(=O)(=O)c1ccc(OC)c(C)c1 | 16µM | - | - | 15µM | -
O=C(CSc1ccccc1F)NNC(=O)c1ccncc1 | - | - | - | - | -
CCN(CC(=O)NCc1cccs1)C(=O)c1ccc(S(=O)(=O)Nc2ccccc2F)cc1 | - | - | - | - | -
CC(=O)N(\C=C/C=C/C=C1\Sc2ccccc2C1=O)c1ccccc1 | 13µM | ? | - | 29.1µM | ?
Nn1c(COc2cccc(Cl)c2)nc2ccccc2c1=O | - | - | - | - | -
O=c1c2ccccc2nc(-c2cccs2)n1-c1cccc2ccccc12 | 20.6µM | - | - | ? | -
O=C1CNC(=S)N1c1nc(-c2ccccc2)cs1 | - | - | - | - | -
O=C(CCCc1nc(-c2ccc(Cl)cc2)no1)NC1CCCC1 | 8.2µM | ? | - | 8.2µM | -
COc1cccc(CNC(=O)c2c(OC)cc(=O)n3c2CCN(C(=O)c2csc(C)n2)CC3)c1 | - | . | . | - | .
COc1ccc(Nc2nnc(SC(C(=O)Nc3ccc(OC)c(Cl)c3)c3ccccc3)s2)cc1 (stereo unspecified) | 13µM | - | - | 23µM | -
OC1CCCN(Cc2c3ccccc3cc3ccccc23)C1 (stereo unspecified) | ? | ? | - | - | ?
